Results filed as inconclusive are left out. Unmarked numbers belong to inactive results. Activity calls are given as the source filed them. Calls come from the whole dose curve; as a rule, active = well fitted curve in the direction sought with a large enough effect in the repeat runs; inconclusive = weak or mixed curves; inactive = no such curve, though single readings can be large; an effect the other way counts as inactive or inconclusive.
Test: A CellTox Green Cytotoxicity Assay to monitor cytotoxicity in HEK293 cells - 8 hour (AID 1224884); note: nearly all actives have a fitted effect of over 35% in size
Conditions: CellTox Green fluorescence; series mostly up to 76.8 µM; cytotoxicity increase: at the top concentration
Summary of the method: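 Cells (HEK293, 600/well) and dye reagent are dispensed together. After 5 h at 37 C, 23 nL compound is pinned in. Plates stay at 37 C for 40 h with fluorescence read at 0h, 8h, 16h, 24h, 32h and 40h.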
% is set by controls: 0 for no effect and ±100 for the full control effect.

| SMILES | cytotoxicity increase |
| --- | --- |
| CC(CCc1ccc2c(c1)OCO2)NN (stereo not drawn) | 0.672% [at 35.3 µM] |
| CO[Si](C)(OC)OC | -4.08% |
| CCC1(C)CC(=O)NC1=O (stereo not drawn) | -12.2% [at 35.3 µM] |
| CC(=O)CC(c1ccc([N+](=O)[O-])cc1)c1c(O)c2ccccc2oc1=O (stereo not drawn) | -3.82% [at 35.3 µM] |
| CSc1ccc(Oc2ccc(S(N)(=O)=O)cc2CN(C)C)cc1C | -18.7% |
| COc1ccc([C@@H]2Sc3ccccc3NC(=O)[C@@H]2O)cc1 | -2.58% [at 35.3 µM] |
| Nc1nc(Cl)nc2c1ncn2[C@@H]1O[C@H](CO)[C@@H](O)[C@@H]1F | 2.22% [at 35.3 µM] |
| C=CC(C)(C)CC(=O)OC | -4.97% |
| O=C(O)C(Cc1cc(I)c(O)c(I)c1)c1ccccc1 (stereo not drawn) | -25% [at 35.3 µM] |
| CO[C@@]12[C@H](COC(N)=O)C3=C(C(=O)C(C)=C(N)C3=O)N1C[C@@H]1N[C@@H]12 | 11.8% [at 35.3 µM] |
| CC1=NN(c2ccc(C(=O)O)cc2)C(=O)C1 | 4.94% |
| CN(C)C(=O)Nc1ccc(Oc2ccc(Cl)cc2)cc1 | -10.1% |
| CNC(=S)NC | 0.838% |
| CCCCC(=O)O[C@]1(C(=O)CO)CC[C@H]2[C@@H]3CCC4=CC(=O)CC[C@]4(C)[C@H]3[C@@H](O)C[C@@]21C | -2.37% [at 35.3 µM] |
| C1COCO1 | 5.4% |
| Cc1ccnc2ccccc12 | -1.03% |
| CO[C@H]1O[C@H](CO)[C@@H](O)[C@H](O)[C@H]1O | 6.72% |
| CC(=O)Oc1ccc(C(=C2CCCCC2)c2ccc(OC(C)=O)cc2)cc1 | -11.7% [at 35.3 µM] |
| CCc1cccc(N(C)C(N)=Nc2cccc3ccccc23)c1 | -2.89% [at 35.3 µM] |
| CCCCCCCC/C=C\CCCCCCCC(=O)OC | -5.7% |

| SMILES | cytotoxicity increase |
| --- | --- |
| ON(Cc1ccccc1)Cc1ccccc1 | 2.95% |
| CCC(C)(C)C1CCC(O)CC1 (stereo not drawn) | 14.3% |
| c1cc[c]([Bi]([c]2ccccc2)[c]2ccccc2)cc1 | 2.3% |
| CC(C)(C)C(=O)O | 2.31% |
| NCC1CCCC(CN)C1 (stereo not drawn) | 13% |
| Cc1occc1C(=O)Nc1ccc(C(=O)N2CCC(F)(F)/C(=C\C(=O)N3CCC(N4CCCCC4)CC3)c3ccccc32)cc1 | -8.8% [at 35.3 µM] |
| COc1cc2c(cc1OC)-c1cc(=Nc3c(C)cc(C)cc3C)n(C)c(=O)n1CC2 | 13.7% [at 35.3 µM] |
| Cc1ccccc1N1C(=O)c2cc(S(N)(=O)=O)c(Cl)cc2NC1C (stereo not drawn) | 1.33% [at 35.3 µM] |
| C=CC(=C)CCCC(C)(C)OC(C)=O | 0.0874% |
| NC(=O)N(O)[C@@H]1COc2cc(OCc3ccccc3)ccc21 | -5.29% |
| O=C(OCCOCCO)c1ccccc1Nc1cccc(C(F)(F)F)c1 | 3.37% [at 35.3 µM] |
| CN1CCN(c2c(F)cc3c(=O)c(C(=O)O)cn4c3c2OCN4C)CC1 | -22% [at 15.8 µM] |
| OCC1CC=CCC1 (stereo not drawn) | -4.97% |
| CC(C)CCCCCOC(=O)CCCCC(=O)OCCCCCC(C)C | -1.99% |
| CN1Cc2cc(C(=O)N3CCC(C4CCNCC4)CC3)ccc2N[C@@H](CC(=O)O)C1=O | 16.7% [at 35.3 µM] |
| COC(=O)c1cc(Cl)ccc1NS(=O)(=O)C(F)(F)F | -20.2% [at 35.3 µM] |
| CCOCCn1c(C2CCN(CCc3ccc(C(C)(C)C(=O)O)cc3)CC2)nc2ccccc21 | -7.34% [at 35.3 µM] |
| CCc1c2c(nc3ccc(OC(=O)N4CCC(N5CCCCC5)CC4)cc13)-c1cc3c(c(=O)n1C2)COC(=O)[C@]3(O)CC | 6.65% [at 35.3 µM] |
| CC1CC(=O)NN=C1c1ccc(NCC(C)(C)NCC(O)COc2cc(Cl)ccc2C#N)cc1 (stereo not drawn) | -0.383% [at 35.3 µM] |

Test: qHTS RealTime-Glo MT Cell Viability Assay in HepG2 cells - 16 hour (AID 1224885); note: nearly all actives have a fitted effect of over 50% in size; note: potency is the fitted concentration of half-maximal effect
Conditions: RealTime-Glo luminescence; series mostly up to 76.8 µM; activity change, negative = cytotoxic: at the top concentration
Summary of the method: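 Cells + NanoLuc/prosubstrate dispensed (600 cells/well) → 5 h at 37 C/5% CO2 → compounds in DMSO transferred → 40 h incubation at 37 C, luminescence read at 0, 8, 16, 24, 32, 40 h.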

| SMILES | activity change, negative = cytotoxic | Potency |
| --- | --- | --- |
| CC(CCc1ccc2c(c1)OCO2)NN (stereo not drawn) | 0.212% [at 35.3 µM] |  |
| CO[Si](C)(OC)OC | -0.175% |  |
| CCC1(C)CC(=O)NC1=O (stereo not drawn) | -0.378% [at 35.3 µM] |  |
| CC(=O)CC(c1ccc([N+](=O)[O-])cc1)c1c(O)c2ccccc2oc1=O (stereo not drawn) | -0.0267% [at 35.3 µM] |  |
| CSc1ccc(Oc2ccc(S(N)(=O)=O)cc2CN(C)C)cc1C | -20.5% |  |
| COc1ccc([C@@H]2Sc3ccccc3NC(=O)[C@@H]2O)cc1 | -0.688% [at 35.3 µM] |  |
| Nc1nc(Cl)nc2c1ncn2[C@@H]1O[C@H](CO)[C@@H](O)[C@@H]1F | 2.06% [at 35.3 µM] |  |
| C=CC(C)(C)CC(=O)OC | -17.1% |  |
| O=C(O)C(Cc1cc(I)c(O)c(I)c1)c1ccccc1 (stereo not drawn) | 0.319% [at 35.3 µM] |  |
| CO[C@@]12[C@H](COC(N)=O)C3=C(C(=O)C(C)=C(N)C3=O)N1C[C@@H]1N[C@@H]12 |  | 3.38 µM (active) |
| CC1=NN(c2ccc(C(=O)O)cc2)C(=O)C1 | -3.77% |  |
| CN(C)C(=O)Nc1ccc(Oc2ccc(Cl)cc2)cc1 | -12.3% |  |
| CNC(=S)NC | -6.99% |  |
| CCCCC(=O)O[C@]1(C(=O)CO)CC[C@H]2[C@@H]3CCC4=CC(=O)CC[C@]4(C)[C@H]3[C@@H](O)C[C@@]21C | 0.606% [at 35.3 µM] |  |
| C1COCO1 | 2.57% |  |
| Cc1ccnc2ccccc12 | 0.0266% |  |
| CO[C@H]1O[C@H](CO)[C@@H](O)[C@H](O)[C@H]1O | 1.66% |  |
| CC(=O)Oc1ccc(C(=C2CCCCC2)c2ccc(OC(C)=O)cc2)cc1 | 7.8% [at 35.3 µM] |  |
| CCc1cccc(N(C)C(N)=Nc2cccc3ccccc23)c1 | -16.5% [at 35.3 µM] |  |
| CCCCCCCC/C=C\CCCCCCCC(=O)OC | -0.0982% |  |

| SMILES | activity change, negative = cytotoxic | Potency |
| --- | --- | --- |
| ON(Cc1ccccc1)Cc1ccccc1 | -4.14% |  |
| CCC(C)(C)C1CCC(O)CC1 (stereo not drawn) | -5.09% |  |
| c1cc[c]([Bi]([c]2ccccc2)[c]2ccccc2)cc1 | -10.1% |  |
| CC(C)(C)C(=O)O | 0.579% |  |
| NCC1CCCC(CN)C1 (stereo not drawn) | 4.02% |  |
| Cc1occc1C(=O)Nc1ccc(C(=O)N2CCC(F)(F)/C(=C\C(=O)N3CCC(N4CCCCC4)CC3)c3ccccc32)cc1 | -10.2% [at 35.3 µM] |  |
| COc1cc2c(cc1OC)-c1cc(=Nc3c(C)cc(C)cc3C)n(C)c(=O)n1CC2 | -14.8% [at 35.3 µM] |  |
| Cc1ccccc1N1C(=O)c2cc(S(N)(=O)=O)c(Cl)cc2NC1C (stereo not drawn) | 0.561% [at 35.3 µM] |  |
| C=CC(=C)CCCC(C)(C)OC(C)=O | 2.53% |  |
| NC(=O)N(O)[C@@H]1COc2cc(OCc3ccccc3)ccc21 | -4.01% |  |
| O=C(OCCOCCO)c1ccccc1Nc1cccc(C(F)(F)F)c1 | -20.1% [at 35.3 µM] |  |
| CN1CCN(c2c(F)cc3c(=O)c(C(=O)O)cn4c3c2OCN4C)CC1 | 4.97% [at 15.8 µM] |  |
| OCC1CC=CCC1 (stereo not drawn) | 1.44% |  |
| CC(C)CCCCCOC(=O)CCCCC(=O)OCCCCCC(C)C | -8.4% |  |
| CN1Cc2cc(C(=O)N3CCC(C4CCNCC4)CC3)ccc2N[C@@H](CC(=O)O)C1=O | -0.0264% [at 35.3 µM] |  |
| COC(=O)c1cc(Cl)ccc1NS(=O)(=O)C(F)(F)F | -0.632% [at 35.3 µM] |  |
| CCOCCn1c(C2CCN(CCc3ccc(C(C)(C)C(=O)O)cc3)CC2)nc2ccccc21 | 6.31% [at 35.3 µM] |  |
| CCc1c2c(nc3ccc(OC(=O)N4CCC(N5CCCCC5)CC4)cc13)-c1cc3c(c(=O)n1C2)COC(=O)[C@]3(O)CC | -9.17% [at 35.3 µM] |  |
| CC1CC(=O)NN=C1c1ccc(NCC(C)(C)NCC(O)COc2cc(Cl)ccc2C#N)cc1 (stereo not drawn) | -2.86% [at 35.3 µM] |  |
